In all, about 220,000 compounds went through this assay and about 830 (0.38%) were called active.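 How the source made its calls: active means compound inhibiting the enzyme by more than half at any dose during confirmatory dose-response retesting; inconclusive means strong single-dose inhibitors picked by rank but not retested; inactive means the rest.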 The list is a sample of the results. Potency and affinity values are given separately.
molecular target: Leucine aminopeptidase (Plasmodium falciparum (isolate 3D7)) (UniProt Q8IL11); test: P. falciparum M17LAP inhibitors, primary screen, biochemical, fluorogenic H-Leu-NHMec substrate, 1536-well (AID 1619); conditions: recombinant M17LAP, H-Leu-NHMec fluorogenic kinetic assay; at 30 µM; hits give high values;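 further: plate controls were full reaction with DMSO carrier for no effect and no enzyme background for full effect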
Sequence (Q8IL11 whole entry, looked up): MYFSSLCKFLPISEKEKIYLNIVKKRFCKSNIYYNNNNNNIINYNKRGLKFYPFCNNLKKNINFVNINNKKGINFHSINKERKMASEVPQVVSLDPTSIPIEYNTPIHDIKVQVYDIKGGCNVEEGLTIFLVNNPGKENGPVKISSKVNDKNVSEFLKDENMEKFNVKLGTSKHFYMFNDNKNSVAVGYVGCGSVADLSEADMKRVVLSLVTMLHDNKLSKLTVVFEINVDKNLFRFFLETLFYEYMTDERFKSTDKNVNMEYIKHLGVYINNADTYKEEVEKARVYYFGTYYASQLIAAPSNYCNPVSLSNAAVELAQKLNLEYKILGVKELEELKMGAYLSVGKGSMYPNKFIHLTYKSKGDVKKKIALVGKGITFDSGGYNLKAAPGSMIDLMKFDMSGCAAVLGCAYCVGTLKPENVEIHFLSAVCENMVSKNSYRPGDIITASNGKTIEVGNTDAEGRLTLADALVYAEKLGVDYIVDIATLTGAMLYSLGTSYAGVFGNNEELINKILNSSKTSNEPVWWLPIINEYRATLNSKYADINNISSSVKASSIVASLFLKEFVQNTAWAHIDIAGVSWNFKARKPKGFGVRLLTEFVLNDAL

inhibition, inactive:
CCOC(=O)/C(=C\c1ccc([N+](=O)[O-])o1)NC(=O)c1ccccc1 -88.3%, O=C(Cc1cn(Cc2cccc(Cl)c2)c2ccccc12)N1CCCCCC1 -20.4%, O=c1c2c3c(sc2nc2sc(CN4CCCCC4)cn12)CCCC3 -6.38%, N#Cc1c(NC(=O)CCC(=O)O)sc2c1CCCCC2 34.4%, N#Cc1c(NC(=O)C2CCCO2)sc2c1CCCCCC2 (centres undefined) 13.1%, CC(=O)Nc1sc2c(c1C#N)CCCCC2 -1.44%, N#Cc1c(NC(=O)c2ccccc2)sc2c1CCCCC2 21.1%, CC1CCc2c(sc(NC(=O)c3ccccc3C(=O)O)c2C#N)C1 (centres undefined) 1.93%, N#Cc1c(NC(=O)C2CCCO2)sc2c1CCCCC2 (centres undefined) -2.74%, CC1CCc2sc(NC(=S)NC(=O)c3ccccc3)c(C#N)c2C1 (centres undefined) -12%, N#Cc1c(NC(=O)C2CC2)sc2c1CCCCC2 28.1%, O=C(Nc1ccccc1NS(=O)(=O)c1ccc(F)cc1)C1CCC1 6.59%, COc1ccc(-c2cn(-c3ccc(SC(F)F)cc3)c3[n+]2CCC3)cc1OC -11.9%, O=C(CCN1C(=O)c2ccccc2C1=O)Nc1cccnc1 11.6%, N#Cc1c(-c2ccccc2)ccnc1N1CCOCC1 0.41%, CCCCC(=O)NC(c1ccc(OC)c(OC)c1)c1c(O)ccc2ccccc12 (centres undefined) 5.73%, C=CCNC(=S)Nc1cccc(N)c1 2.22%, Cc1cccc(NC(=O)Cn2nc([N+](=O)[O-])c(Br)c2C)n1 -0.63%, CCCn1c(/N=C/c2c[nH]c3ccccc23)nc2ccccc21 0.08%, CN(CCC#N)C(=O)COC(=O)/C=C/c1ccc2c(c1)OCO2 2.65%, COc1ccc(C2=CC3=C(Br)C(=O)C(C)(OC(=O)C4CCCC4)C(=O)C3=CO2)cc1 (centres undefined) 22.1%, Cc1sc(NC(=O)C2CCCC2)c(C#N)c1C 3.61%, CC(=O)Nc1sc2c(c1C#N)CCCC2 -9.07%, Cc1sc(NC(=O)C2CCCO2)c(C#N)c1C (centres undefined) 5.77%, CC(=O)Nc1sc2c(c1C#N)CCC2 -2.63%, CC1(C)Cc2c(sc(NC(=O)Cc3ccccc3)c2C#N)CO1 20.3%, CCOC(=O)c1c(NC(=O)C2CC(Cl)=CCC2C(=O)O)sc2c1CC(C)(C)OC2 (centres undefined) 42.4%, Cn1nnnc1SCC(=O)Nc1cccc(S(=O)(=O)N2CCCC2)c1 -2.95%, O=C(Nc1nnc(SCc2ccccc2F)s1)c1ccco1 8.78%, Cc1ccc(NC(=O)Nc2cccc(Cl)c2)c(C(=O)O)c1 -7.94%, COc1ccc(OC)c(NC(=O)CN2C(=O)c3ccccc3S2(=O)=O)c1 23.2%, CCC(C)NC(=O)c1ccccc1NC(=O)CN1C(=O)c2ccccc2S1(=O)=O (centres undefined) -2.81%, COc1ccc(C)cc1NC(=O)CN1C(=O)c2ccccc2S1(=O)=O 11.2%, CCOC(=O)c1ccccc1NC(=O)CN1C(=O)c2ccccc2S1(=O)=O -15.2%, C/C(=N\NC(=O)c1cccc(S(=O)(=O)N2CCCC2)c1)c1cccs1 0.78%, O=C(CN1CCN(c2ncc(C(F)(F)F)cc2Cl)CC1)NC(=O)NCc1ccccc1 -3.07%, Cn1c2c(c(=O)n3ncnc13)CCCC2 -2.57%, CCn1nnnc1SCC(=O)Nc1ccc(OC)cc1 3.82%, CCn1c(CCNC(=O)c2ccc(OC)cc2)nnc1SCC(=O)Nc1ccccc1F 1.93%, O=C(COC(=O)c1cccnc1)Nc1ccccc1 2.57%, O=C(O)Cn1nnnc1SCC(=O)Nc1ccccc1F 18.7%, O=C(O)CCC(=O)Nc1ccc(OCC(=O)O)cc1 -3.01%, Cc1ccc(OCCCC(=O)Nc2ccc(Br)cc2)cc1 -1.62%, CCOc1ccc(NC(=O)CSc2nnc(CCNC(=O)c3ccc(OC)cc3)n2C)cc1 23.6%, Cc1ccc(NC(=O)COC(=O)c2cccnc2)cc1 25.2%, Cc1ccccc1NC(=O)NCc1ccc2c(c1)OCO2 5.21%, O=C(c1cnsn1)N1CCN(c2ccccn2)CC1 -4.02%, Cc1nc(C(=O)O)nn1-c1ccc([N+](=O)[O-])cc1 0.22%, COc1cccc([C@@H]2Oc3ccc(OC)cc3C(=O)[C@H]2OC(=O)N[C@H](C)C2CCCCC2)c1 -23.2%, O=[N+]([O-])c1ccc2c(c1)/C(=N\O)c1ccccc1-2 2.49%, CN1CCN(c2ccc(C(CC(N)=O)NC(=O)Cc3ccc(Br)cc3)cc2[N+](=O)[O-])CC1 (centres undefined) 5.26%, O=C(N/N=C\c1ccc2c(c1)OCO2)c1ccco1 26.4%, CCn1nnnc1SCC(=O)Nc1ccc(OCc2ccccc2)cc1 4.99%, Nn1cnnc1SCC(=O)Nc1ccc(C2CCCCC2)cc1 -2.76%, CCOc1ccc(OCC)c(NC(=O)CSCC(=O)O)c1 2.8%, CCCCOc1ccc(C(=O)O)cc1 23.4%, CCOc1ccc(NC(=O)CCC(=O)O)cc1 18%, CCCCOc1ccc(CC(=O)NCC(=O)O)cc1 4.31%, O=C(CSCCO)Nc1ccc(C2CCCCC2)cc1 6.11%, CCCc1nnc(SCC(=O)Nc2ccc(OCC)cc2)n1N 30.4%, O=C(Nc1nc2ccsc2c(=O)s1)c1ccco1 2.03%, COc1cc(/C=N/NC(=O)c2ccccc2Cl)ccc1Oc1ccc([N+](=O)[O-])cn1 3.71%, COC(=O)c1ccccc1NC(=O)c1ccccc1N(C)S(=O)(=O)c1ccccc1 -2.99%, CCN(C(=O)CCc1nc(-c2ccc(OC)cc2)no1)c1cc(OC)ccc1OC -5.65%, Cc1ccc(S(=O)(=O)N(C)CC(=O)OCC(=O)NC(c2ccccc2)c2ccccc2)cc1 11.4%, Cc1ccc(-c2ccc(/C=N/NC(=O)c3ccccc3O)o2)cc1 3.44%, COc1ccc(C(=O)Nc2nc3cc4c(cc3s2)OCCO4)c(OC)c1 -6.2%, Cc1ccc(NC(=O)NCc2ccccn2)cc1 5.76%, COc1ccc(C(=O)NC(=S)NNC(=O)COc2ccccc2)cc1 1.34%, Cc1ccc(C(=O)NNC(=S)NC(=O)COc2ccccc2)cc1 16.5%, CC(C)(C)c1cc(CCC(=O)NNC(=O)c2ccco2)cc(C(C)(C)C)c1O -5.01%, COc1ccc(C(=O)NC(=S)NNC(=O)Cc2cccs2)cc1 41.2%, CC(=O)NC(=S)NNC(=O)CCc1ccccc1 21.3%, O=C(CCc1ccccc1)NNC(=S)NC(=O)c1ccc(Cl)cc1 92.7%, O=C(Cc1cccs1)NNC(=S)NC(=O)c1ccc(F)c(F)c1 7.14%, CC(C)(C)c1cc(CCC(=O)NN)cc(C(C)(C)C)c1O -14%, CCOC(=O)N1CCC(N2C(=O)c3ccccc3C2Nc2ccc(S(=O)(=O)N3CCOCC3)cc2)CC1 (centres undefined) 2.69%, Cc1cccc(NC(=O)CCCn2cc([N+](=O)[O-])cn2)n1 -2.41%, COc1ccc(OC)c(NC(=O)CSCC(=O)O)c1 6.02%, Cc1cc(C(=O)CCC(=O)N2CCN(S(=O)(=O)c3cccs3)CC2)c(C)s1 0.37%, CN1C[C@@H]2C[C@@H](c3cccn3-c3nccs3)N3CCC[C@@]23C1=O -0.22%, Cc1ccc(NC(=O)CN2CCCCCC2)cc1Br 9.91%, Cc1cc(C(=O)CCl)c(C)n1-c1cccc(S(=O)(=O)N2CCOCC2)c1 1.27%, Cc1cc(C(=O)COc2ccccc2[N+](=O)[O-])c(C)n1-c1cccc(S(=O)(=O)N2CCOCC2)c1 2.08%, CCSC1=C(C#N)C(c2ccccc2Cl)C(C(=O)c2cccs2)C(O)(C(F)(F)F)N1 (centres undefined) -2.94%, CC(Sc1ccc2c(c1)OCCO2)C(=O)Nc1ccc2c(c1)OCO2 (centres undefined) 31.4%, CC(Sc1ccc2c(c1)OCCO2)C(=O)Nc1ccc(N2CCOCC2)cc1 (centres undefined) -0.69%, CCCNC(=O)NC(=O)CSc1ccc2c(c1)OCCO2 -3.31%, O=C(CSc1ccc2c(c1)OCCO2)Nc1ncc(Cl)cc1Cl 33.8%, CCOc1cc(S(=O)(=O)Nc2ccccc2CC)ccc1Cl 8.77%, O=C(CSc1nnc(NC2CCCCC2)s1)NC1CCS(=O)(=O)C1 (centres undefined) 11.6%, O=C(CSc1nnc(NC2CCCCC2)s1)NCc1ccco1 1.38%, Nc1nnc(SCC(=O)NN2C(=O)NC3(CCCCC3)C2=O)s1 28%, Cc1nnc(SCC(=O)NN2C(=O)NC3(CCCCC3)C2=O)s1 0.53%, Cn1nc(C(=O)NNc2c(F)c(F)cc(F)c2F)c2ccccc2c1=O 10.2%, Cc1ccccc1Nc1nc(N)nc(CSc2nnnn2-c2ccccc2)n1 2.91%, CCCCn1nc(C(=O)Nc2cc(S(=O)(=O)N(C)C)ccc2C)c2ccccc2c1=O 0.9%, CCCN(c1ccc(C(=O)OC)cc1)S(=O)(=O)c1ccccc1 -1.32%, Cc1cccc(NC(=O)CSc2nnc(NC(=O)CN3CCCCC3)s2)c1 52.7%, Cc1cccc(Nc2nnc(SCC(=O)Nc3cccc(S(=O)(=O)N4CCCCC4)c3)s2)c1 33.5%, CCc1ccc(Nc2nnc(SCC(=O)Nc3ccc(C(=O)O)cc3)s2)cc1 33%, CC(=O)c1ccc(NC(=O)CSc2nnc(NC(=O)CN3CCOCC3)s2)cc1 28.4%, Cc1cccc(C)c1NC(=O)CSc1nnc(NC(=O)CN2CCOCC2)s1 24.1%, O=C(CSc1nnc(NC(=O)CN2CCOCC2)s1)Nc1ccccc1 27.4%

Source: PubChem BioAssay AID1619 (SRMLSC, 2009)
